Values joined by “and” are separate entries in the source; they are usually repeats but may differ in a detail not shown here. Equal entries are not always repeated. Results filed as inconclusive are left out. A structure can be active in one record and inactive in another. Active and inactive are the calls of the source. The calls were made as follows, unless noted: active = hit-call score of the fitted dose curve at least 0.9, where 1 is the maximum; inactive = score below 0.9.
What was measured:
[1] = ATG_PBREM_CIS: Attagene CIS-FACTORIAL HepG2 Assay for human Phenobarbital-responsive Enhancer Module (PBREM) (AID 2282955); conditions: HepG2 PBREM cis-reporter, Attagene multiplexed transcription; actives raise or lower the signal
Outline: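 Multiplexed cis-reporter readout in human hepatoma HepG2 cells; PBREM-regulated transcript quantified after 24 h exposure by fluorescent RT-PCR fragment analysis. Signal changes up or down fitted relative to DMSO.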

[2] = molecular target: Paired box protein Pax-6 (Homo sapiens) (UniProt P26367); assay: ATG_Pax6_CIS: Attagene CIS-FACTORIAL HepG2 Assay for human Paired Box 6 (PAX6) (AID 2282956); conditions: HepG2 CIS-FACTORIAL PAX6 reporter transcription, RNA readout; actives raise or lower the signal
Paired box protein Pax-6 (Homo sapiens), sequence (P26367 whole entry, looked up): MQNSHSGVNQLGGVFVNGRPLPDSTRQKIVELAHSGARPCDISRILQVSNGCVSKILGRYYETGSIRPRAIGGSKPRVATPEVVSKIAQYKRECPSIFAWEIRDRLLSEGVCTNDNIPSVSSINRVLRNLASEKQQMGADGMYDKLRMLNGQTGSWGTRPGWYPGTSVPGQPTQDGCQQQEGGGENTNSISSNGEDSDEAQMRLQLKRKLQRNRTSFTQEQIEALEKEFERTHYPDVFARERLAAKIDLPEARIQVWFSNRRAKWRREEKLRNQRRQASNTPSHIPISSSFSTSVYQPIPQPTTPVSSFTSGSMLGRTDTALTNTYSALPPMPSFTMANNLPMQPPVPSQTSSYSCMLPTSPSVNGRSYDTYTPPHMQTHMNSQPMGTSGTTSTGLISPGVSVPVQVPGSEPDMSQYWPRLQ
Outline: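 Fluorescent RT-PCR products separated by capillary electrophoresis report PAX6-linked promoter mRNA in HepG2 cells 24 h post-dose. Curves fitted bidirectionally, DMSO as negative control.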

[3] = ATG_PXRE_CIS: Attagene CIS-FACTORIAL HepG2 Assay for human Pregnane X Receptor Element (PXRE) (AID 2282957); conditions: HepG2 Attagene CIS-FACTORIAL PXRE reporter, mRNA; actives raise or lower the signal
Outline: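 Using HepG2 transfected with multiple reporter transcription units, endogenous factor-driven transcription was scored as reporter mRNA after 24 h exposure.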

[4] = ATG_PPRE_CIS: Attagene CIS-FACTORIAL HepG2 Assay for human Peroxisome Proliferator-activated Response Element (PPRE) (AID 2282958); conditions: HepG2 PPRE cis-element reporter, Attagene transcription factor profiling; actives raise or lower the signal
Outline: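 DMSO served as negative control and baseline for bidirectional curve fitting. Signal came from PPRE-regulated reporter mRNA in HepG2 cells, measured 24 h post-dosing by RT-PCR, 6-FAM primer extension and capillary electrophoresis.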

[5] = ATG_RORE_CIS: Attagene CIS-FACTORIAL HepG2 Assay for human RAR-related Orphan Receptor Element (RORE) (AID 2282959); conditions: HepG2 Attagene cis-factorial RORE reporter, mRNA; actives raise or lower the signal
Outline: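 Transfect HepG2 with MRTUs; treat 24 h; extract RNA; RT with oligo(dT); PCR with reporter-specific primers; 6-FAM primer extension; HpaI digest 2 h at 37 C; capillary electrophoresis. Fit vs DMSO, bidirectional.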

[6] = ATG_Sox_CIS: Attagene CIS-FACTORIAL HepG2 Assay for human SRY-box transcription factor (SOX) (AID 2282960); conditions: HepG2 Attagene cis-factorial SOX reporter, mRNA; actives raise or lower the signal
Outline: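 Fluorescence-labelled cDNA fragments from reporter transcripts, sized by CE, give the signal. Cells: HepG2, transiently transfected with cis-regulated reporter units. Exposure 24 h; DMSO negative control; bidirectional curve fitting.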

[7] = molecular target: Transcription factor Sp1 (Homo sapiens) (UniProt P08047); assay: ATG_Sp1_CIS: Attagene CIS-FACTORIAL HepG2 Assay for human Specificity Protein 1 (Sp1) (AID 2282961); conditions: HepG2 Sp1 cis-reporter transcription, actives raise or lower the signal
Transcription factor Sp1 (Homo sapiens), sequence (P08047 whole entry, looked up): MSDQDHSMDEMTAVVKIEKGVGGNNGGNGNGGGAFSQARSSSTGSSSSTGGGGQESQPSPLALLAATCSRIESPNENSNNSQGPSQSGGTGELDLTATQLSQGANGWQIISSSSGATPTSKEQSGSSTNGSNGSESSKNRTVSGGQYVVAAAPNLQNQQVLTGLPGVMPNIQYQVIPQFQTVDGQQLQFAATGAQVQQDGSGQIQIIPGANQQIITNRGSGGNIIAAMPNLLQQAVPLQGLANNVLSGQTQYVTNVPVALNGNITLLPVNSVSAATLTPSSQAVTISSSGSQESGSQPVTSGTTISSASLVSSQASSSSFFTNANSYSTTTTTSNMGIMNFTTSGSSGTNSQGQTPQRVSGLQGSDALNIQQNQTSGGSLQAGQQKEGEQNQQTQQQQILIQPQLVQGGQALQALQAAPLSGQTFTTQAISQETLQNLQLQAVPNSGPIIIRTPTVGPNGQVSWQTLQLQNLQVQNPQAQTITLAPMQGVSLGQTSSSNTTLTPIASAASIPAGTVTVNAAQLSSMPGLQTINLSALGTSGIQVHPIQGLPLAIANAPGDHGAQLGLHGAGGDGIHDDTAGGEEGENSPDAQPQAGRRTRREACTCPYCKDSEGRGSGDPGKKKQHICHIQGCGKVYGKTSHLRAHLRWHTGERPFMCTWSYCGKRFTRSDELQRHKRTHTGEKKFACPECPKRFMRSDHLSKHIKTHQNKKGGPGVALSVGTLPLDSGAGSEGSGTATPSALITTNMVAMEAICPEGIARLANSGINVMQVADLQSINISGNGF
Outline: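 Chemicals are dosed onto HepG2 cells transfected with multiple cis-promoter reporter constructs, and after 24 h reporter RNA is reverse-transcribed, PCR-amplified and resolved by capillary electrophoresis for fluorescence quantitation; activity is scored up or down against DMSO.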

[8] = ATG_SREBP_CIS: Attagene CIS-FACTORIAL HepG2 Assay for human Sterol Regulatory Element Binding (SREBP) (AID 2282962); conditions: HepG2 Attagene cis-factorial SREBP reporter, mRNA; actives raise or lower the signal
Outline: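 Endogenous factor activity is measured in HepG2 through multiplexed reporter units under cis-element control. Following a 24 h incubation, reporter transcripts are reverse-transcribed, PCR-amplified and sized by capillary electrophoresis; activity is fitted in both directions relative to DMSO.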

[9] = molecular target: Signal transducer and activator of transcription 3 (Homo sapiens) (UniProt P40763); assay: ATG_STAT3_CIS: Attagene CIS-FACTORIAL HepG2 Assay for human Signal Transducer and Activator of Transcription 3 (STAT3) (AID 2282963); conditions: HepG2, Attagene cis-factorial STAT3 reporter transcription; actives raise or lower the signal
Signal transducer and activator of transcription 3 (Homo sapiens), sequence (P40763 whole entry, looked up): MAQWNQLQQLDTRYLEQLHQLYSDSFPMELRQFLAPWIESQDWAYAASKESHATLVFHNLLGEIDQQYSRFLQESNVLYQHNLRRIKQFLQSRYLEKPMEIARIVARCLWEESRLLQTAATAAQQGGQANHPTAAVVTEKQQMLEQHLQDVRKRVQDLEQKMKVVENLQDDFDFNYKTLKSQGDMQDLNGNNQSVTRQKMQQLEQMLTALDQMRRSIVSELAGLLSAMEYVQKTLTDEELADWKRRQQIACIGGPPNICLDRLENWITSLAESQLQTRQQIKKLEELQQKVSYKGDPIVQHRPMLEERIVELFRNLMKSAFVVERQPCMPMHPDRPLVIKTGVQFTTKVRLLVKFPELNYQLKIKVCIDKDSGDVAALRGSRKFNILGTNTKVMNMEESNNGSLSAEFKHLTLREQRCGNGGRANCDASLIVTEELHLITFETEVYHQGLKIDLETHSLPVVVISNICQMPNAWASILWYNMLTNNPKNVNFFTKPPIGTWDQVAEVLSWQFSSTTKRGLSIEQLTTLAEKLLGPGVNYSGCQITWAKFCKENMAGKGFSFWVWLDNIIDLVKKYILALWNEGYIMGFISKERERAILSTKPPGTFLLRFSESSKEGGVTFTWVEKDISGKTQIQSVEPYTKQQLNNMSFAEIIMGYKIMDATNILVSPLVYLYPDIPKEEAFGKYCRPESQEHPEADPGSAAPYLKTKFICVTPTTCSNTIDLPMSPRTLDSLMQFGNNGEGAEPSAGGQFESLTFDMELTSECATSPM
Outline: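 HepG2, MRTU-transfected, 24 h dosing. RNA → RT → PCR → FAM label → HpaI → CE. Bidirectional fit vs DMSO.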

[10] = ATG_TA_CIS: Attagene CIS-FACTORIAL HepG2 Assay for human TA Basal Promoter (AID 2282964); conditions: HepG2 Attagene CIS-factorial TA basal promoter reporter; actives raise or lower the signal
Outline: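 Cis-factorial format in HepG2: reporters report endogenous factors, not chimeric Gal4 fusions. After 24 h treatment, reporter transcripts were measured by RT-PCR-capillary electrophoresis fluorescence, analysed bidirectionally versus DMSO.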

[11] = ATG_TCF_b_cat_CIS: Attagene CIS-FACTORIAL HepG2 Assay for human T-Cell-Factor with beta-catenin (TCF/b-cat) (AID 2282965); conditions: HepG2 TCF/beta-catenin cis-reporter transcription, actives raise or lower the signal
Outline: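 Using capillary electrophoresis as the read-out, labelled reporter cDNA fragments from transiently transfected HepG2 were sized and quantified. Exposure lasted 24 hours; activity in either direction was referenced to DMSO.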

[12] = ATG_TAL_CIS: Attagene CIS-FACTORIAL HepG2 Assay for human TAL Basal Promoter (AID 2282966); conditions: HepG2 Attagene cis-factorial TAL promoter reporter; actives raise or lower the signal;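 also: background control endpoint measuring basal TAL promoter reporter mRNA not a specific factor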
Outline: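 After 24 hours of chemical exposure, transfected HepG2 cells yielded RNA that was converted to 6-FAM-labelled, HpaI-digested reporter fragments for capillary electrophoresis. Values derive from bidirectional fitting against DMSO controls.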

[13] = ATG_TGFb_CIS: Attagene CIS-FACTORIAL HepG2 Assay for human Transforming Growth Factor (TGF) (AID 2282967); conditions: HepG2 Attagene CIS TGFb reporter, mRNA transcription; actives raise or lower the signal
Outline: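 Multiplexed cis-reporter HepG2 system, 24 h treatment; mRNA induction read by fluorescence after RT-PCR and CE; DMSO negative control, bidirectional curve fitting.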

[14] = ATG_VDRE_CIS: Attagene CIS-FACTORIAL HepG2 Assay for human Vitamin D Receptor Element (VDRE) (AID 2282968); conditions: HepG2 VDRE cis-reporter transcription, actives raise or lower the signal
Outline: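 Steps: transfect HepG2 with multiple reporter transcription units; dose chemicals 24 h; isolate RNA; RT-PCR; label with 6-FAM primer extension; HpaI digest; capillary electrophoresis. Curves fitted both directions against DMSO.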

[15] = molecular target: Nuclear receptor subfamily 1 group I member 3 (Homo sapiens) (UniProt Q14994); assay: ATG_CAR_TRANS: Attagene TRANS-FACTORIAL HepG2 Assay for human Constitutive Androstane Receptor (CAR) (AID 2282969; active = hit-call score of the fitted dose curve at least 0.9, where 1 is the maximum;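 also: activators raise reporter mRNA above DMSO so AC50 marks induction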); conditions: HepG2 Attagene TRANS-FACTORIAL CAR reporter
Nuclear receptor subfamily 1 group I member 3 (Homo sapiens), sequence (Q14994 whole entry, looked up, the tested form may be a part): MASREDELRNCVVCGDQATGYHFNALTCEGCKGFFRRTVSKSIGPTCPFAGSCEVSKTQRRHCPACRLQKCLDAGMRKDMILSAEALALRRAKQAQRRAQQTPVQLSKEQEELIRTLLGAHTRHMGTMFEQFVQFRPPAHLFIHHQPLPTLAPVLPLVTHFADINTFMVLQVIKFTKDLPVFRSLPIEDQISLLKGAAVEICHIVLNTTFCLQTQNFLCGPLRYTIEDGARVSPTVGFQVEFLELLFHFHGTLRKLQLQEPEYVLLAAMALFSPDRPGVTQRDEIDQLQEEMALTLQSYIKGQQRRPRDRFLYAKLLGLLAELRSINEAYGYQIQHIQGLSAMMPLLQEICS
Outline: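 Steps: transient transfection of HepG2 with multiple GAL4-UAS reporter units; 24 h compound incubation; RNA isolation, RT-PCR, 6-FAM primer extension, HpaI digest; capillary electrophoresis. Gain-of-signal relative to DMSO negative control.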

[16] = molecular target: Estrogen receptor (Homo sapiens) (UniProt P03372); assay: ATG_ERa_TRANS: Attagene TRANS-FACTORIAL HepG2 Assay for human Estrogen Receptor alpha (ERa) (AID 2282970; active = hit-call score of the fitted dose curve at least 0.9, where 1 is the maximum); conditions: HepG2 Attagene TRANS ERa GAL4 reporter, mRNA
Estrogen receptor (Homo sapiens), sequence (P03372 whole entry, looked up, the tested form may be a part): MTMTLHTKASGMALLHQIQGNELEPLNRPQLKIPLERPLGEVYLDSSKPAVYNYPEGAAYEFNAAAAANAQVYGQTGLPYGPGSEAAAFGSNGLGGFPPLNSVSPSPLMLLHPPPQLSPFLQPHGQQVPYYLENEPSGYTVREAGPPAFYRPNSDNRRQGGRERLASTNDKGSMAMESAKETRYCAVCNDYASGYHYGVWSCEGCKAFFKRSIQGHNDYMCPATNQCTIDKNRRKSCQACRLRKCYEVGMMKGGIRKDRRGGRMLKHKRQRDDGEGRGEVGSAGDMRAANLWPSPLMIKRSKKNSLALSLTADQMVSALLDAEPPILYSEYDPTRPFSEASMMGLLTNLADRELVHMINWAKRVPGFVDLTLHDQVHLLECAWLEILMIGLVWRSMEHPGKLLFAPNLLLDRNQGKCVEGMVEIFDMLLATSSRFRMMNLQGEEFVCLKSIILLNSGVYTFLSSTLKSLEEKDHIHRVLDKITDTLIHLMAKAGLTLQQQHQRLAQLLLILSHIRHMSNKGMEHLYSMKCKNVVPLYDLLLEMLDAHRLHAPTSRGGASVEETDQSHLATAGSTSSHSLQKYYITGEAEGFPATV
Outline: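 Liver-derived HepG2 cells expressing chimeric nuclear receptor-Gal4 proteins from transient transfection were exposed for 24 hours. Gain of reporter mRNA signal versus DMSO, read by capillary electrophoresis of FAM-labelled PCR products, was recorded.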

[17] = molecular target: X-box-binding protein 1 (Homo sapiens) (UniProt P17861); assay: ATG_Xbp1_CIS: Attagene CIS-FACTORIAL HepG2 Assay for human X-box Binding Protein 1 (XBP1) (AID 2282972); conditions: HepG2 XBP1 cis-element reporter, Attagene multiplex; actives raise or lower the signal
X-box-binding protein 1 (Homo sapiens), sequence (P17861 whole entry, looked up): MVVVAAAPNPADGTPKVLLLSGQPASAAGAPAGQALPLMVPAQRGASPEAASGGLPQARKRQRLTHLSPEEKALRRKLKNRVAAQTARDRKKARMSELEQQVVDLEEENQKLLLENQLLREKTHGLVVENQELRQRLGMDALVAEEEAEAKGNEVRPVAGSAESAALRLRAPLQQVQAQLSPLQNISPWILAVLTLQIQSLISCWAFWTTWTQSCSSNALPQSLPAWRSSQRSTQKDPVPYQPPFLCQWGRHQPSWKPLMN
Outline: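 Multiplexed cis-reporter readout in transfected HepG2 liver cells. Exposure lasted 24 hours. Activity in either direction was fitted against DMSO as negative control and baseline.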

[18] = ATG_GAL4_TRANS: Attagene TRANS-FACTORIAL HepG2 Assay for GAL4 (Internal Marker) (AID 2282976; active = hit-call score of the fitted dose curve at least 0.9, where 1 is the maximum); conditions: HepG2 Attagene TRANS GAL4 internal marker reporter
Outline: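 First, HepG2 cells were transfected with reporter units under GAL4-UAS control. Next, they were treated with chemical for 24 h. Finally, RNA was reverse-transcribed, PCR-amplified, FAM-labelled and resolved by capillary electrophoresis, with induction scored against DMSO.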

[19] = molecular target: Steroid hormone receptor ERR1 (Homo sapiens) (UniProt P11474); assay: ATG_ERRa_TRANS: Attagene TRANS-FACTORIAL HepG2 Assay for human Estrogen-Related Receptor alpha (ERRa) (AID 2282971; active = hit-call score of the fitted dose curve at least 0.9, where 1 is the maximum); conditions: HepG2 Attagene TRANS reporter, ERRa transactivation
Steroid hormone receptor ERR1 (Homo sapiens), sequence (P11474 whole entry, looked up, the tested form may be a part): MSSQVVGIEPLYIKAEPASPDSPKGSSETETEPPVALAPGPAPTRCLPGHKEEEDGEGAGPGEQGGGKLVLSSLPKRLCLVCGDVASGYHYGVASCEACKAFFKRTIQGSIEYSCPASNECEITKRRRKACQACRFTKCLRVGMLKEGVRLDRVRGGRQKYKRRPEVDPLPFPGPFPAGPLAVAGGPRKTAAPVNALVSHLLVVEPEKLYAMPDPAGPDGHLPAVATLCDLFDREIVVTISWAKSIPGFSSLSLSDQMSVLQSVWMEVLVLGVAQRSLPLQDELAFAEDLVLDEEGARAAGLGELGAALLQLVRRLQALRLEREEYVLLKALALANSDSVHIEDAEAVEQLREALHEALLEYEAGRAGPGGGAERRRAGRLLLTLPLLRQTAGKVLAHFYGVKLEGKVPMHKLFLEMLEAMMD
Outline: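 Reporter transcript induction was quantified by RT-PCR and capillary electrophoresis of FAM-labelled, HpaI-cut products after 24 h treatment of HepG2 cells carrying transiently transfected GAL4-UAS reporter units and an exogenous ERRa-Gal4 fusion; activity scored as increase over DMSO.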

[20] = ATG_M_19_TRANS: Attagene TRANS-FACTORIAL HepG2 Assay for M19 Transcription Factor (Internal Marker) (AID 2282974; active = hit-call score of the fitted dose curve at least 0.9, where 1 is the maximum); conditions: HepG2 Attagene TRANS-FACTORIAL M19 internal marker reporter
Outline: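 Multiplexed TRANS format: HepG2 liver cells bearing transient GAL4-UAS reporter units, chemical treatment 24 h, reporter transcripts quantified by RT-PCR plus capillary electrophoresis. DMSO defines baseline.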

Measured: AC50

CCOc1ccc2[nH]cc(C(=O)NCc3ccccc3)c(=O)c2n1
active: [3] 26.7 µM | [14] 27.6 µM
not listed: [19] | [20]
inactive: all other assays above

FC(F)(F)C(F)(F)C(F)(F)C(F)(F)C(F)(F)C(F)(F)I
active: [16] 13.7 µM and 17 µM
inactive: all other assays above

O=C(O)CO
not listed: [19]
inactive: all other assays above

c1ccc2c(c1)-c1cccc3c1c-2cc1ccccc13
inactive: [1] | [2] | [3] | [4] | [5] | [6] | [7] | [8] | [9] | [10] | [11] | [12] | [13] | [14] | [15] | [16] | [17] | [20] | [18]
active: [4] 2.26 µM

C[C@@H](Oc1ccc(CNC(=O)c2cccnc2Oc2ccc3c(c2)OCO3)c(F)c1)C(=O)O
not listed: [20]
inactive: all other assays above

NC(=O)N(O)[C@@H]1COc2cc(OCc3ccccc3)ccc21
not listed: [19] | [20]
inactive: all other assays above

O=C(Cl)C(F)(F)C(F)(F)C(F)(F)C(=O)Cl
inactive: all assays above

Cc1nc(-c2ccccn2)ncc1C(=O)Nn1cc(C)c2cc(F)ccc21
active: [3] 4.24 µM
not listed: [16]
inactive: all other assays above

S=P(N1CC1)(N1CC1)N1CC1
active: [3] 12.1 µM [middle of 4 runs] | [8] 157 µM | [14] 17 µM and 27.4 µM
inactive: [1] | [2] | [4] | [5] | [6] | [7] | [8] | [9] | [10] | [11] | [12] | [13] | [14] | [15] | [16] | [19] | [17] | [20] | [18]

O=S(=O)(O)CCC(F)(F)C(F)(F)C(F)(F)C(F)(F)C(F)(F)C(F)(F)F
inactive: all assays above

CCCCCOC(C)=O
not listed: [16] | [18] | [19]
inactive: all other assays above

O=C(N[C@H](CO)[C@H](O)c1ccc([N+](=O)[O-])cc1)C(Cl)Cl
active: [3] 69.7 µM [middle of 4 runs]
inactive: [1] | [2] | [3] | [4] | [5] | [6] | [7] | [8] | [9] | [10] | [11] | [12] | [13] | [15] | [16] | [17] | [20] | [18]

CNC(C)=O
active: [3] 26.1 µM
not listed: [18] | [19] | [20]
inactive: all other assays above

OCc1c[nH]c2ccccc12
inactive: [1] | [2] | [6] | [7] | [8] | [9] | [10] | [11] | [12] | [13] | [15] | [19] | [17] | [20] | [18]
active: [1] 5.11 µM [middle of 4 runs] | [2] 6.46 µM and 23.1 µM and 38.2 µM | [3] 2.76 µM [middle of 5 runs] | [5] 2.51 µM [middle of 5 runs] | [14] 5.32 µM [middle of 5 runs] | [16] 5.36 µM [middle of 5 runs]

Source: PubChem BioAssay (EPA / NIEHS)
